# Assay results published in the supplement of paper PMC8728848.
# The entries come from a sample that favours the strongest signals as a whole.
# Columns and labels:
# Experiment in all cases: glycan array binding signal (z-score within array); higher = stronger binding
# Conditions in all cases: glycan notation: IUPAC condensed, linker removed
# [1] = target: Fuc(a1-2)Gal(b1-4)Fuc(a1-3)]GlcNAc(b1-2)Man(a1-3)[Fuc(a1-2)Gal(b1-4)[Fuc(a1-3)]GlcNAc(b1-2)Man(a1-6)]Man(b1-4)GlcNAc(b1-4)GlcNAc
# Method in brief: (§1)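 Columns mapping to the same glycan were averaged after glycan names were converted to IUPAC-condensed notation. The data come from 3228 arrays in the Consortium for Functional Glycomics database, limited to those with an available protein sequence. Binding is reported as a within-array Z-score averaged across arrays of one protein sequence and across linkers.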
# [2] = target: Fuc(a1-2)Gal(b1-4)GlcNAc(b1-2)Man(a1-3)[Fuc(a1-2)Gal(b1-4)GlcNAc(b1-2)Man(a1-6)]Man(b1-4)GlcNAc(b1-4)[Fuc(a1-6)]GlcNAc
# Method in brief: as §1
# [3] = target: Fuc(a1-2)Gal(b1-4)[Fuc(a1-3)]GlcNAc(b1-2)[Fuc(a1-2)Gal(b1-4)[Fuc(a1-3)]GlcNAc(b1-4)]Man(a1-3)[Fuc(a1-2)Gal(b1-4)[Fuc(a1-3)]GlcNAc(b1-2)Man(a1-6)]Man(b1-4)GlcNAc(b1-4)GlcNAc
# Method in brief: as §1
# [4] = target: Fuc(a1-2)Gal(b1-4)[Fuc(a1-3)]GlcNAc(b1-3)Gal(b1-4)[Fuc(a1-3)]GlcNAc(b1-3)Gal(b1-4)[Fuc(a1-3)]GlcNAc
# Method in brief: as §1
# [5] = target: Fuc(a1-2)Gal(b1-4)[Fuc(a1-3)]GlcNAc(b1-3)GalNAc
# Method in brief: as §1
# [6] = target: Fuc(a1-2)Gal3S(b1-4)GlcNAc
# Method in brief: as §1
# [7] = target: Fuc(a1-2)[Gal(a1-3)]Gal(b1-3)GalNAc
# Method in brief: as §1
# [8] = target: Fuc(a1-2)[Gal(a1-3)]Gal(b1-3)GlcNAc(b1-2)Man(a1-3)[Fuc(a1-2)[Gal(a1-3)]Gal(b1-3)GlcNAc(b1-2)Man(a1-6)]Man(b1-4)GlcNAc(b1-4)[Fuc(a1-6)]GlcNAc
# Method in brief: as §1
# [9] = target: Fuc(a1-2)[Gal(a1-3)]Gal(b1-4)GlcNAc
# Method in brief: as §1
# [10] = target: Fuc(a1-2)[Gal(a1-4)]Gal(b1-4)GlcNAc
# Method in brief: as §1
# [11] = target: Fuc(a1-2)[GalNAc(a1-3)]Gal(b1-4)GlcNAc(b1-3)Gal(b1-4)GlcNAc(b1-3)Gal(b1-4)GlcNAc
# Method in brief: as §1
# [12] = target: Gal(b1-3)GalNAc(b1-4)[Neu5Ac(a2-3)]Gal(b1-4)Glc
# Method in brief: as §1
# [13] = target: Gal(b1-3)[Neu5Ac(b2-6)]GalNAc
# Method in brief: as §1
# [14] = target: Gal(b1-4)GlcNAc(b1-2)Man(a1-3)[Gal(b1-4)GlcNAc(b1-2)Man(a1-6)][GlcNAc(b1-4)]Man(b1-4)GlcNAc(b1-4)[Fuc(a1-6)]GlcNAc
# Method in brief: as §1
# [15] = target: Gal(b1-4)GlcNAc(b1-3)Gal(b1-4)GlcNAc(b1-2)Man(a1-3)[Gal(b1-4)GlcNAc(b1-3)Gal(b1-4)GlcNAc(b1-2)Man(a1-6)]Man(b1-4)GlcNAc(b1-4)GlcNAc
# Method in brief: as §1
# [16] = target: Gal(b1-4)GlcNAc(b1-3)Gal(b1-4)GlcNAc(b1-2)Man(a1-3)[Gal(b1-4)GlcNAc(b1-3)Gal(b1-4)GlcNAc(b1-2)Man(a1-6)]Man(b1-4)GlcNAc(b1-4)[Fuc(a1-6)]GlcNAc
# Method in brief: as §1
# Gal3S(b1-3)GalNAc = target: Gal3S(b1-3)GalNAc
# Method in brief: as §1
# [17] = target: Gal3S(b1-3)[Fuc(a1-4)]GlcNAc
# Method in brief: as §1
# Gal6S(b1-3)GlcNAc6S = target: Gal6S(b1-3)GlcNAc6S
# Method in brief: as §1
# Gal6S(b1-4)Glc = target: Gal6S(b1-4)Glc
# Method in brief: as §1
# GalNAc3S(b1-4)GlcNAc3S = target: GalNAc3S(b1-4)GlcNAc3S
# Method in brief: as §1
# Glc(b1-4)Glc = target: Glc(b1-4)Glc
# Method in brief: as §1
# [18] = target: GlcNAc(a1-4)Gal(b1-3)GlcNAc
# Method in brief: as §1
# [19] = target: GlcNAc(a1-4)Gal(b1-4)GlcNAc(b1-3)Gal(b1-4)Glc
# Method in brief: as §1
# [20] = target: GlcNAc(b1-2)[GlcNAc(b1-4)]Man(a1-3)[GlcNAc(b1-4)][GlcNAc(b1-2)[GlcNAc(b1-6)]Man(a1-6)]Man(b1-4)GlcNAc(b1-4)[Fuc(a1-6)]GlcNAc
# Method in brief: as §1
# [21] = target: GlcNAc(b1-3)Gal(b1-4)GlcNAc(b1-2)Man(a1-3)[GlcNAc(b1-3)Gal(b1-4)GlcNAc(b1-2)Man(a1-6)]Man(b1-4)GlcNAc(b1-4)GlcNAc
# Method in brief: as §1
# [22] = target: GlcNAc(b1-3)Gal(b1-4)GlcNAc(b1-3)Gal(b1-4)GlcNAc(b1-2)Man(a1-3)[GlcNAc(b1-3)Gal(b1-4)GlcNAc(b1-3)Gal(b1-4)GlcNAc(b1-2)Man(a1-6)]Man(b1-4)GlcNAc(b1-4)GlcNAc
# Method in brief: as §1
# [23] = target: GlcNAc(b1-3)Gal(b1-4)GlcNAc(b1-3)Gal(b1-4)GlcNAc(b1-3)Gal(b1-4)GlcNAc(b1-2)[GlcNAc(b1-3)Gal(b1-4)GlcNAc(b1-3)Gal(b1-4)GlcNAc(b1-3)Gal(b1-4)GlcNAc(b1-6)]Man(a1-6)[GlcNAc(b1-3)Gal(b1-4)GlcNAc(b1-3)Gal(b1-4)GlcNAc(b1-3)Gal(b1-4)GlcNAc(b1-2)Man(a1-3)]Man(b1-4)GlcNAc(b1-4)[Fuc(a1-6)]GlcNAc
# Method in brief: as §1
# [24] = target: GlcNAc(b1-4)[GlcNAc(b1-6)]GalNAc
# Method in brief: as §1
# [25] = target: Man(a1-3)[Man(a1-6)]Man(b1-4)GlcNAc(b1-4)GlcNAc
# Method in brief: as §1
# [26] = target: Neu5Ac(a2-3)Gal(b1-3)GalNAc(b1-4)[Neu5Ac(a2-3)]Gal(b1-4)Glc
# Method in brief: as §1
# [27] = target: Neu5Ac(a2-3)Gal(b1-3)GalNAc6S
# Method in brief: as §1
# [28] = target: Neu5Ac(a2-3)Gal(b1-3)GlcNAc(b1-2)Man(a1-3)[Neu5Ac(a2-3)Gal(b1-3)GlcNAc(b1-2)Man(a1-6)]Man(b1-4)GlcNAc(b1-4)GlcNAc
# Method in brief: as §1
# [29] = target: Neu5Ac(a2-3)Gal(b1-3)[GlcNAc(b1-6)]GalNAc
# Method in brief: as §1
# [30] = target: Neu5Ac(a2-3)Gal(b1-4)GlcNAc(b1-2)Man
# Method in brief: as §1
# [31] = target: Neu5Ac(a2-3)Gal(b1-4)GlcNAc(b1-3)Gal(b1-4)GlcNAc(b1-3)Gal(b1-4)GlcNAc(b1-2)Man(a1-3)[Neu5Ac(a2-3)Gal(b1-4)GlcNAc(b1-3)Gal(b1-4)GlcNAc(b1-3)Gal(b1-4)GlcNAc(b1-2)Man(a1-6)]GalNAc
# Method in brief: as §1
# [32] = target: Neu5Ac(a2-3)Gal(b1-4)GlcNAc(b1-3)Gal(b1-4)GlcNAc(b1-3)GalNAc
# Method in brief: as §1
# [33] = target: Neu5Ac(a2-3)Gal(b1-4)GlcNAc(b1-3)Gal(b1-4)[Fuc(a1-3)]GlcNAc
# Method in brief: as §1
# [34] = target: Neu5Ac(a2-3)Gal(b1-4)[Fuc(a1-3)]GlcNAc(b1-2)Man
# Method in brief: as §1
# [35] = target: Neu5Ac(a2-6)Gal(b1-4)GlcNAc(b1-2)Man(a1-3)[Neu5Ac(a2-3)Gal(b1-4)GlcNAc(b1-2)Man(a1-6)]Man(b1-4)GlcNAc(b1-4)GlcNAc
# Method in brief: as §1
# [36] = target: Neu5Ac(a2-6)Gal(b1-4)GlcNAc(b1-2)Man(a1-3)[Neu5Ac(a2-6)Gal(b1-4)GlcNAc(b1-2)Man(a1-6)]Man(b1-4)GlcNAc(b1-4)GlcNAc
# Method in brief: as §1
# [37] = target: Neu5Ac(a2-6)Gal(b1-4)GlcNAc(b1-2)Man(a1-6)[GlcNAc(b1-2)Man(a1-3)]Man(b1-4)GlcNAc(b1-4)GlcNAc
# Method in brief: as §1
# [38] = target: Neu5Ac(a2-6)Gal(b1-4)GlcNAc(b1-3)Gal(b1-4)GlcNAc(b1-2)Man(a1-3)[Neu5Ac(a2-6)Gal(b1-4)GlcNAc(b1-3)Gal(b1-4)GlcNAc(b1-2)Man(a1-6)]GalNAc
# Method in brief: as §1
# [39] = target: Neu5Ac(a2-6)Gal(b1-4)GlcNAc(b1-3)Gal(b1-4)GlcNAc(b1-3)[Neu5Ac(a2-6)Gal(b1-4)GlcNAc(b1-3)Gal(b1-4)GlcNAc(b1-6)]GalNAc
# Method in brief: as §1
# Neu5Ac(a2-6)GalNAc = target: Neu5Ac(a2-6)GalNAc
# Method in brief: as §1
# [40] = target: Neu5Ac(a2-6)GalNAc(b1-4)GlcNAc
# Method in brief: as §1
# [41] = target: Neu5Ac(a2-8)Neu5Ac(a2-3)Gal(b1-4)Glc
# Method in brief: as §1
# [42] = target: Neu5Ac(a2-8)Neu5Ac(a2-3)[GalNAc(b1-4)]Gal(b1-4)Glc
# Method in brief: as §1
binder,measurement,setting,value
"RsaA-N-term (Caulobacter crescentus), P35828 (protein) MAYTTAQLVTAYTNANLGKAPDAATTLTLDAYATQTQTGGLSDAAALTNTLKLVNSTTAVAIQTYQFFTGVAPSAAGLDFLVDSTTNTNDLNDAYYSKFAQENRFINFSINLATGAGAGATAFAAAYTGVSYAQTVATAYDKIIGNAVATAAGVDVAAAVAFLSRQANIDYLTAFVRANTPFTAAADIDLAVKAALIGTILNAATVSGIGGYATATAAMINDLSDGALSTDNAAGVNLFTAYPSSGVSGSTLSLTTGTDTLTGTANNDTFVAGEVAGDGSGWSHPQFEKGG",glycan array binding signal (z-score),[1],5.97
same,glycan array binding signal (z-score),[2],7.05
same,glycan array binding signal (z-score),[3],2.4
same,glycan array binding signal (z-score),[4],-1.26
same,glycan array binding signal (z-score),[5],-0.298
same,glycan array binding signal (z-score),[6],-0.243
same,glycan array binding signal (z-score),[7],-0.328
same,glycan array binding signal (z-score),[8],-0.025
same,glycan array binding signal (z-score),[9],1.14
same,glycan array binding signal (z-score),[10],-0.479
same,glycan array binding signal (z-score),[11],0.016
same,glycan array binding signal (z-score),[12],-0.359
same,glycan array binding signal (z-score),[13],0.215
same,glycan array binding signal (z-score),[14],-0.708
same,glycan array binding signal (z-score),[15],3.15
same,glycan array binding signal (z-score),[16],2.39
same,glycan array binding signal (z-score),Gal3S(b1-3)GalNAc,1.7
same,glycan array binding signal (z-score),[17],-0.524
same,glycan array binding signal (z-score),Gal6S(b1-3)GlcNAc6S,3.01
same,glycan array binding signal (z-score),Gal6S(b1-4)Glc,-0.512
same,glycan array binding signal (z-score),GalNAc3S(b1-4)GlcNAc3S,0.081
same,glycan array binding signal (z-score),Glc(b1-4)Glc,-0.512
same,glycan array binding signal (z-score),[18],0.008
same,glycan array binding signal (z-score),[19],-0.491
same,glycan array binding signal (z-score),[20],0.317
same,glycan array binding signal (z-score),[21],2.18
same,glycan array binding signal (z-score),[22],2.59
same,glycan array binding signal (z-score),[23],0.217
same,glycan array binding signal (z-score),[24],-0.221
same,glycan array binding signal (z-score),[25],0.174
same,glycan array binding signal (z-score),[26],-1.29
same,glycan array binding signal (z-score),[27],0.427
same,glycan array binding signal (z-score),[28],7.19
same,glycan array binding signal (z-score),[29],-1.21
same,glycan array binding signal (z-score),[30],2.51
same,glycan array binding signal (z-score),[31],-0.725
same,glycan array binding signal (z-score),[32],-1.2
same,glycan array binding signal (z-score),[33],-0.112
same,glycan array binding signal (z-score),[34],0.103
same,glycan array binding signal (z-score),[35],2.79
same,glycan array binding signal (z-score),[36],0.398
same,glycan array binding signal (z-score),[37],0.365
same,glycan array binding signal (z-score),[38],-1.33
same,glycan array binding signal (z-score),[39],-0.68
same,glycan array binding signal (z-score),Neu5Ac(a2-6)GalNAc,2.17
same,glycan array binding signal (z-score),[40],-0.593
same,glycan array binding signal (z-score),[41],-0.815
same,glycan array binding signal (z-score),[42],-0.001
